Bioassay records deposited in PubChem by National Center for Advancing Translational Sciences (NCATS).
ELG1 DNA repair = ELG1-dependent DNA repair inhibition. Potency, µM (top dose mostly 46.1 µM), for inactives: at the top dose activity change, negative = inhibition, usual class: inhibitors. HEK293T ELG1-luciferase reporter, luminescence, 16 h; DNA damage induced by 5-fluorouridine. 330,000 compounds, 2.3% hits. AID 504467; further: on the % scale 0 is the no-effect control and ±100 the full control effect; nearly all actives have a fitted effect of over 55% in size
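Cells (2,000 per well) received 5-fluorouridine plus test compound or DMSO and were incubated 16 hr at 37 °C, 5% CO2. Luciferase activity was read by luminescence 30 min after ONE-Glo addition; signal suppression marked inhibition of damage-induced ELG1 function.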
ELG1 genotox = induces genotoxicity in HEK293T cells with luciferase-tagged ELG1; Potency, µM (top dose mostly 46 µM), for inactives: at the top dose activity change, positive = activation, usual class: activators; AID 504466; 330,000 compounds, 1.3% hits; HEK293T ELG1-luciferase reporter, luminescence, 16 h; further: % of control where 0% means no effect; nearly all actives have a fitted effect of over 60% in size
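Genotoxic stress is detected as increased luminescence from luciferase-tagged ELG1 in HEK293T cells, measured with ONE-Glo after a 16 hr treatment at 37 °C.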
SMN2 splice up = enhancers of SMN2 splice variant expression; HEK293 SMN2-luciferase splicing reporter, luminescence, 30-36 h; Potency, µM (series often up to 46.1 µM), inactives show at the top dose activity change, positive = activation, hits mostly activators; 210,000 compounds, 2.8% hits; AID 1458; further: % of control where 0% means no effect; nearly all actives have a fitted effect of over 55% in size
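HEK293 cells carry an SMN2 minigene-luciferase reporter in which exon 7 inclusion puts luciferase in frame. Cells were seeded at 2000 cells/well, attached for 10-12 hours, then exposed to compounds for 30-36 hours at 37C before ONE-Glo luminescence.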
NPC1 promoter act = NPC1 promoter activation; Huh7 NPC1 promoter luciferase reporter, 24 h; Potency, µM (titrated, usually from 9.22 µM), without a hit: at the top dose activation, most hits filed as activators; 320,000 compounds, 2.4% hits; AID 485313; further: % of control where 0% means no effect; nearly all actives have a fitted effect of over 60% in size
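Stably transfected Huh7 (NPC1 promoter→luciferase), 1500 cells/well in Opti-MEM + 10% FBS, 2 h settle, then compound 24 h at 37 °C. Luminescence after 10 min with Amplite reagent.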
Rab9 promoter act = Rab9 promoter activation; Huh7 Rab9 promoter-luciferase reporter, luminescence, 24 h; Potency, µM (series often up to 9.22 µM), inactives show top-dose activation, negative = inhibition, actives largely listed as activators; 320,000 compounds, 2.8% hits; AID 485297; further: % of control where 0% means no effect; nearly all actives have a fitted effect of over 60% in size
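Luciferase signal after 10 min detection reagent at ambient indicates Rab9 promoter upregulation; stably transfected Huh7 cells were treated 24 h with compound in DMSO at 37 °C, 5% CO2.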
FLuc counter = counter-screen for miR-21 project: firefly luciferase inhibitors or activators. P08659. purified FLuc, Km substrates, luminescence inhibition. Potency, µM (series often up to 57.5 µM), for the others: at the top dose activity change, negative = inhibition, actives largely listed as inhibitors. 360,000 compounds, 6.9% hits. AID 588342;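 further: plate controls were vehicle for no effect and reference inhibitor for full effect; nearly all actives have a fitted effect of over 55% in size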
Target sequence (P08659 whole entry, looked up): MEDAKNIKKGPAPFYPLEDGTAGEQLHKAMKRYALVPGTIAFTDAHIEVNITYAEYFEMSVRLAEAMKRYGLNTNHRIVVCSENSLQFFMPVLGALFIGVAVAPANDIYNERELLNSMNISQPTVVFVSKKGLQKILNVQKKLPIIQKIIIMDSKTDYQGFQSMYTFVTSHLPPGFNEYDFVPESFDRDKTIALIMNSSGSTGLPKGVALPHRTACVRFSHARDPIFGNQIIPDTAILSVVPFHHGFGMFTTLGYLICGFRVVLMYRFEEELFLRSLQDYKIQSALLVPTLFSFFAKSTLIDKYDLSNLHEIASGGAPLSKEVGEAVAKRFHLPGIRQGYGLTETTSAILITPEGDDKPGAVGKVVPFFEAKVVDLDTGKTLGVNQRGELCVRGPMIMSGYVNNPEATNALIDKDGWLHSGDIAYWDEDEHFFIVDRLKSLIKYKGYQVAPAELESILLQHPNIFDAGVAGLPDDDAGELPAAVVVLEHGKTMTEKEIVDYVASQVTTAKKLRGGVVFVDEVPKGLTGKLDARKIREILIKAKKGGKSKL
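Biochemical qHTS of compounds, final roughly 60 µM downward over six points, against 10 nM purified firefly luciferase using Km concentrations of substrates (10 uM D-luciferin, 10 uM ATP) in Tris acetate pH 7.5 buffer; luminescence output.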
Starred values were filed as active, the others as inactive; ? = inconclusive; · = no result shown; ! = a repeat was not active. Compounds with a hit are over-represented: about 9.3% of the library has one in this group of screens. The call rests on the fitted dose curve; in most records, active means well fitted curve in the direction sought with a large enough effect; inconclusive means small, poorly fitted or top-dose-only effect, or another doubt; inactive means no such curve, though single readings can be large; an effect the other way counts as inactive or inconclusive. Potency means the concentration at half of the fitted maximal effect.

SMILES | ELG1 DNA repair | ELG1 genotox | SMN2 splice up | NPC1 promoter act | Rab9 promoter act | FLuc counter
Nc1cc(=O)[nH]c(SCC(=O)Nc2nc3ccc([N+](=O)[O-])cc3s2)n1 | 9% | -2% | 6% | -3% | -1% | ?
COc1ccc(NC(=O)CC2SC(N3CCOCC3)=NC2=O)cc1OC (stereo unspecified) | 5% | 1% | · | -7% | 0% | ·
COc1ccc(N2CCN(C(=O)c3cnn(-c4ccc(F)cc4)c3-n3cccc3)CC2)cc1 | · | · | · | · | · | 1%
O=C(NCC(O)CO)c1ccc2[nH]c3ccccc3c2c1 (stereo unspecified) | 0% | 0% | 8% | -4% | 0% | ?
COc1ccc(C(=O)N2CCc3ccc(NC(=O)c4ccccn4)cc3C2)cc1F | ? | -16% | · | ? | 27% | 21µM*
COc1ccc(F)cc1CN1CCN(CC(=O)Nc2ccccc2C(=O)NC2CC2)CC1 | 10µM* | -9% | · | 1% | -7% | 8%
COCCn1c(-c2ccccc2)c(C)n2c3c(=O)n(C)c(=O)n(C)c3nc12 | · | · | 4% | · | · | -2%
CCOc1cccc(/C=C2\NC(=S)N(c3ccccc3)C2=O)c1O | ? | 12% | · | 1% | ? | 5.4µM*
O=C(N/N=C/c1ccccn1)c1cc(Br)ccc1O | 14% | ? | · | -1% | 7% | 15µM*
COc1ccc2ccccc2c1/C=N\NC(=O)c1ccc(C)s1 | -13% | 1% | · | 3% | -1% | 12µM*
c1cncc(-c2nc(NCC3COc4ccccc4O3)c3ccccc3n2)c1 (stereo unspecified) | 15µM* | -25% | -2% | 0% | 1% | 4%
Cc1ccc(S(=O)(=O)N2CCCCC2)cc1NC(=O)COC(=O)C1(C)CC1(Cl)Cl (stereo unspecified) | ? | -1% | · | -3% | -8% | -3%
O=C(CNC(=O)C1CCCCC1)Nc1cc(Cl)cc(Cl)c1 | 6% | -4% | 22% | 1% | -9% | 2%
COc1ccc(C(=O)Nc2ccc(NS(=O)(=O)c3ccccc3)cc2)cc1OC | 18µM* | 3% | · | 0% | 0% | -5%
Cc1ccc(CSC2=Nc3ccccc3C3=NC(=O)CN23)cc1 | 7% | 10% | ? | 5% | 8% | -22%
O=C(NCC1CCCO1)c1ccc(-c2ccccc2Cl)o1 (stereo unspecified) | ? | ? | · | 3.5µM* | 2.8µM* | 17µM*
O=C(/C=C/c1ccc2ccccc2n1)c1cc(Br)ccc1O | ? | 12% | · | 0% | 6% | 8.5µM*
CCN(CC)CCCNC(=O)CN1C(=O)COc2ccc(S(=O)(=O)N3CCC(C)CC3)cc21 | · | · | 11% | · | · | 0%
Cc1cc(C(=O)Cn2nc(C(=O)O)c3ccccc3c2=O)c(C)n1CC(F)(F)F | ? | 16% | 5% | 18% | ? | 3µM*
COc1ccc(CN2CCN(C(=O)C3CCC(CNS(=O)(=O)c4ccc(C)cc4)CC3)CC2)c(OC)c1OC (stereo unspecified) | 12µM* | -8% | -28% | -6% | -27% | 0%
Cc1ccc(NC(=O)CN2CCN(S(=O)(=O)c3cccs3)CC2)cc1S(=O)(=O)N(C)C | ? | -14% | -10% | -5% | 2% | 5%
CC(C)(C)c1ccc(NC(=O)c2ccsc2)cc1 | ? | ? | · | 0.45µM* | 0.4µM* | 1.1µM*
O=C(COc1ccccc1Cl)Nc1nc(-c2cccs2)cs1 | 21% | -1% | -3% | -2% | 1% | 17µM*
Clc1cccc(-c2ccc(C=Nc3ccc(N4CCOCC4)cc3)o2)c1 | 3% | 3% | -28% | 3% | -11% | 11µM*
Cc1ccc(/C=N\Nc2cn[nH]c(=O)c2Cl)cc1 | ? | 21µM* | 18% | 29% | ? | 24µM*
SMILES | ELG1 DNA repair | ELG1 genotox | SMN2 splice up | NPC1 promoter act | Rab9 promoter act | FLuc counter
Cc1cc(=O)[nH]c(N=N/C(=N/Nc2ccc(O)cc2)c2ccccc2)n1 | -11% | ? | -55% | 4% | 0% | 11µM*
CCc1ccc2c(c1)c1nc(C)sc1n2CC(=O)OC | 1% | -4% | -13% | 1% | -2% | 12µM*
O=C(/C=C/c1ccco1)NC(=S)Nc1nc(-c2ccc(Cl)cc2)cs1 | 21% | -1% | · | -16% | -8% | 2%
CC(C)c1ccc(NC(=O)N2CCCC2C(=O)Nc2ccc(-n3cnnn3)cc2)cc1 (stereo unspecified) | -16% | -1% | 8% | 9% | -1% | 2%
O=C(COc1ccccc1)Nc1nnc(S(=O)(=O)Nc2ccccc2)s1 | -1% | 4% | · | -8% | 0% | 1.5µM*!
CCn1c2ccccc2c2nnc(N3CCN(c4cccc(Cl)c4)CC3)nc21 | · | · | · | · | · | -8%
Fc1ccc(-n2nnc(-c3cnc4ccccc4c3)n2)cc1 | ? | 0.23µM* | · | ? | 0.1µM* | 0.13µM*
CC(=O)c1cccc(NC(=O)COC(=O)c2n[nH]c3ccccc23)c1 | -9% | -1% | 13% | -1% | 3% | ?
CCC(=O)Nc1c(C(=O)Nc2ccc3c(c2)OCCO3)oc2ccccc12 | ? | 10% | 16µM* | ? | 2.8µM* | ?
Nc1c(C(=O)N/N=C/c2ccc([N+](=O)[O-])cc2)sc2nnc(-c3ccccc3)c(-c3ccccc3)c12 | -15% | -1% | · | -1% | -5% | -1%
O=C(c1cc2c(s1)CCCC2)N1CCN(Cc2ccc3c(c2)OCO3)CC1 | ? | -16% | -16% | -3% | 1% | 1%
Oc1ccccc1-c1cc(-c2ccc3c(c2)OCCO3)n[nH]1 | ? | 0.37µM* | 3.2µM* | 0.5µM* | 0.71µM* | 0.34µM*
CC(=O)c1ccc(Nc2ncnc3c2oc2ccccc23)cc1 | ? | 2.1µM* | 1.6µM* | 1.4µM* | ? | ?
Cc1c(CC(=O)N[C@@H](C)C(=O)O)c(=O)oc2cc3oc4c(c3cc12)CCCC4 | 2% | -3% | · | 0% | 1% | 17µM*
Cc1nn(C)c(C(=O)N2CCN(C(=O)c3ccco3)CC2)c1Br | -2% | -1% | 5% | -6% | -6% | -1%
COc1ccc(C(=O)N/C(=C/c2ccco2)C(=O)N2CCCCCC2)cc1 | 6% | 2% | · | -4% | -1% | -17%
Cc1ccc(/C=c2/sc3n(c2=O)CCCN=3)o1 | ? | ? | 13µM* | ? | 2.8µM* | 15µM*
COc1ccc(/C=C2\CCc3ccccc3C2=O)cc1O | ? | 3.7µM* | · | -2% | 3% | 0.34µM*
CC[n+]1c(/C=C/c2ccc(N(C)C)cc2)ccc2ccccc21 | 12% | 3% | -116% | -28% | -51% | ?
Cc1cccc(NC(=O)c2ccc3c(c2)CCN3S(C)(=O)=O)c1 | ? | ? | · | ? | ? | 15µM*
COc1cc(NC(=O)CCN2CC(C)OC(C)C2)cc(OC)c1 (stereo unspecified) | 3% | 0% | · | -4% | -3% | 8%
CCOC(=O)c1sc(=S)n(-c2ccc(OC)cc2)c1N | 9% | 1% | · | -2% | -13% | 0%
